The list is not random: actives were taken first. Their share in the collection is about 17%.
TDP1 cell CPT: DT40-hTDP1 cell growth loss with CPT; chicken DT40 Tdp1-/-;hTDP1 cells + 20 nM CPT, ATP luminescence, 48 h; Potency, µM (titrated, usually from 46.2 µM), for the others: top-dose activity change, negative = growth inhibition, actives largely listed as inhibitors; 12% of 420,000 active; note: % is set by controls: 0 for no effect and ±100 for the full control effect; nearly all actives have a fitted effect of over 55% in size
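Cell growth measured by CellTiter-Glo luminescence after a minimum 48 h, 37 C compound exposure with 20 nM CPT in Tdp1-knockout DT40 cells stably expressing hTDP1, seeded 400/well; qHTS titration format.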
HT1080-NT tox: kills 2HG-producing HT-1080-NT fibrosarcoma cells; HT-1080-NT fibrosarcoma viability, CellTiter-Glo ATP luminescence, 48 h; Potency, µM (series often up to 46.1 µM), for the others: at the highest dose activity, negative = less viability, actives largely listed as cytotoxic; 1.6% of 360,000 active; AID 686970;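 note: NT is the 2HG producing partner of a matched IDH1 knockdown line; 0% = DMSO-treated cells and -100% = media-only wells without cells; nearly all actives have a fitted effect of over 55% in size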
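Viability by CellTiter-Glo luminescence after 48 h compound exposure at 37C of HT-1080-NT cells (750/well, RPMI, 5% FBS). % activity scaled between DMSO wells and medium-only wells, then curve-fitted and categorized by curve class.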
HT1080 IDH1KD tx: kills HT-1080 cells with IDH1 knockdown. HT-1080 IDH1 knockdown viability, ATP luminescence, 48 h. Potency, µM (series often up to 46.1 µM), inactives show top-dose activity, negative = toxicity, most hits filed as cytotoxic. 2% of 360,000 active;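 note: 0% = DMSO wells and -100% = cell-free medium wells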
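CellTiter-Glo luminescence after 48 h compound exposure at 37 degrees C of IDH1-knockdown HT-1080 cells in 5% FBS RPMI. %Activity scaled between DMSO wells and cell-free media wells, with curves fitted and assigned curve classes.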
DT40 TDP1 no CPT: qHTS for Inhibitors of human tyrosyl-DNA phosphodiesterase 1 (TDP1): qHTS in cells in absence of CPT | DT40 Tdp1-/- hTDP1 cells, no CPT, ATP luminescence, 48 h | Potency, µM (titrated, usually from 46.2 µM), inactives show at the top dose activity change, negative = growth inhibition, usual class: inhibitors | 15% of 420,000 active | AID 686978, 2013; note: % is set by controls: 0 for no effect and ±100 for the full control effect; nearly all actives have a fitted effect of over 55% in size
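Chicken DT40 Tdp1-/- cells stably complemented with human TDP1 were seeded at 400 cells/well with DMSO in place of 20 nM camptothecin. After compound pinning, cells grew at least 48 hr at 37 °C; viability read by CellTiter-Glo luminescence.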
HepG2 viability: counter-screen for TGF-b inhibitors: cytotoxicity in HepG2 cells; HepG2 CAGA-GFP viability, ATP luminescence, 18 h; Potency, µM (titrated, usually from 46.1 µM), for the others: at the highest dose activity change, negative = cytotoxicity, most hits filed as cytotoxic; 0.76% of 410,000 active; AID 588856
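HepG2 CAGA-GFP cells (1000/well, DMEM with 1% FBS) received compound, then TGF-beta at 500 pg/mL final, and were incubated 18 hours at 37 degrees C. Viability was read by CellTiter-Glo luminescence. Media-only wells were set as complete cell-killing and DMSO as no toxicity.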
TGFb inhibitor: inhibitors of TGF-b signaling | HepG2 CAGA-GFP TGF-b/SMAD3 reporter, GFP fluorescence, 18 h; TGF-beta stimulated, 500 pg/mL final | Potency, µM (series often up to 46.1 µM), for inactives: at the highest dose activity, negative = inhibition, hits mostly inhibitors | 1.2% of 410,000 active | AID 588855; note: % is set by controls: 0 for no effect and ±100 for the full control effect; nearly all actives have a fitted effect of over 65% in size
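Per well, imaged GFP fluorescence of HEPG2 CAGA-GFP cells gives the signal; cells get compound, then TGF-beta (500 pg/mL final), 18 h at 37 degrees C; %Activity versus -TGF-beta and +DMSO controls.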
Starred values were filed as active, the others as inactive; [ ] = remark or other dose. Calls come from the whole dose curve; as a rule, active = well fitted curve in the direction sought with a large enough effect; inconclusive = small, poorly fitted or top-dose-only effect, or another doubt; inactive = no such curve, though single readings can be large; an effect the other way counts as inactive or inconclusive. Potency is the fitted concentration of half-maximal effect.

COc1cc(=O)n2c(c1C(=O)N(C)Cc1cscn1)CCN(C(=O)c1cccc(C)c1C)CC2 was read as TDP1 cell CPT -1% and DT40 TDP1 no CPT -8%.
COc1ccc(CNC(=O)CN2C(=O)NC(c3ccccc3)(c3ccccc3)C2=O)cc1OC was read as TDP1 cell CPT inconclusive, HT1080-NT tox -6%, HT1080 IDH1KD tx 0%, DT40 TDP1 no CPT -13%, HepG2 viability -27% and TGFb inhibitor -6%.
For COc1ccc(N2CCN(C(=S)Nc3ccccc3OC)CC2)cc1 the results were TDP1 cell CPT 1%, HT1080-NT tox 9%, HT1080 IDH1KD tx 4%, DT40 TDP1 no CPT -21%, HepG2 viability 2% and TGFb inhibitor 3%.
For Cc1c(Cl)cccc1-n1c(SCC(=O)NCc2ccccc2Cl)nnc1-c1ccncc1 the results were TDP1 cell CPT 14µM*, HT1080-NT tox -8%, HT1080 IDH1KD tx -28%, DT40 TDP1 no CPT inconclusive, HepG2 viability -8% and TGFb inhibitor -28%.
`CCN(CC1COc2ccccc2O1)C(=S)Nc1ccccc1` (stereo not drawn) gave TDP1 cell CPT inconclusive, HT1080-NT tox 1%, HT1080 IDH1KD tx 0%, DT40 TDP1 no CPT 2.8µM*, HepG2 viability -13% and TGFb inhibitor 38%.
`CC(C)COc1ccc(C(=O)Nc2onc3c2CCCC3)cc1` gave TDP1 cell CPT 13µM*, DT40 TDP1 no CPT 23µM*, HepG2 viability -37% and TGFb inhibitor 1%.
`CCOc1cccc2sc(=NC(=O)CCS(=O)(=O)c3ccccc3)n(CC)c12` gave TDP1 cell CPT inconclusive, HT1080-NT tox -3%, HT1080 IDH1KD tx 4%, DT40 TDP1 no CPT 12µM*, HepG2 viability 5% and TGFb inhibitor -13%.
Screening O=C(C1CCC1)N1CCc2cc(S(=O)(=O)NCCN3CCN(c4ccccc4F)CC3)ccc21 returned TDP1 cell CPT inconclusive, HT1080-NT tox -4%, HT1080 IDH1KD tx -21%, DT40 TDP1 no CPT 23µM*, HepG2 viability -13% and TGFb inhibitor -28%.
`COc1cccc(-n2nc(-c3ccnn3-c3cccc(Cl)c3)c(=O)n(C)c2=O)c1` gave TDP1 cell CPT 23µM*, HT1080-NT tox -4%, HT1080 IDH1KD tx 0%, DT40 TDP1 no CPT 16µM*, HepG2 viability -7% and TGFb inhibitor inconclusive.
O=C(O)CCC(=O)OCc1c(-c2ccccc2)ncc2ccccc12 was read as TDP1 cell CPT 0%, HT1080-NT tox 0%, HT1080 IDH1KD tx 0%, DT40 TDP1 no CPT -7%, HepG2 viability 3% and TGFb inhibitor -1%.
`Cn1nc(C(=O)NC2CCCC2)c2ccccc2c1=O` gave TDP1 cell CPT -9%, HT1080-NT tox 3%, HT1080 IDH1KD tx -2%, DT40 TDP1 no CPT -10%, HepG2 viability 1% and TGFb inhibitor 37%.
Screening CC(=O)Nc1ccc(SCC(=O)N2CCN(S(=O)(=O)c3ccccc3)CC2)cc1 returned TDP1 cell CPT 4%, HT1080-NT tox -9%, HT1080 IDH1KD tx -3%, DT40 TDP1 no CPT inconclusive, HepG2 viability -10% and TGFb inhibitor 27%.
`COCCCNC(=O)CC(NS(=O)(=O)c1ccc(Cl)cc1)c1ccc(OC)cc1` (stereo not drawn) gave TDP1 cell CPT -23%, HT1080-NT tox 3%, HT1080 IDH1KD tx 12%, DT40 TDP1 no CPT -2%, HepG2 viability -23% and TGFb inhibitor 25%.
For CN(C)c1ncc2nc(-c3ccccc3)c(=O)n(C)c2n1 the results were TDP1 cell CPT -8% and DT40 TDP1 no CPT 3%.
